PubChem BioAssay (Tox21)
Results filed as inconclusive are left out. Activity calls are given as the source filed them. Unless noted, calls come from the whole dose curve; as a rule, active = well fitted cell-killing curve with a large enough effect in the repeat runs (not every such curve was filed as active); inconclusive = weak or mixed curves, or effect the other way; inactive = no such curve, though single readings can be large or run the other way.

molecular target: Bile acid receptor (Homo sapiens) (UniProt Q96RI1); experiment: qHTS assay to identify small molecule agonists of the farnesoid-X-receptor (FXR) signaling pathway (AID 743220; active = well fitted activation curve with a large enough effect in the signal ratio in the repeat runs, not every such curve was filed as active; the % refers to the signal ratio); settings: HEK293T FXR-UAS-bla, beta-lactamase FRET ratio, 16 h; series mostly up to 62.6 µM
Procedure, shortened: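 Beta-lactamase reporter under UAS control in GeneBLAzer FXR HEK 293T cells (5000/well) measured with LiveBLAzer FRET substrate after 2 h at room temperature. Compound exposure lasted 16 h at 37C.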

Chain of Bile acid receptor (Homo sapiens) (Q96RI1 whole entry, looked up): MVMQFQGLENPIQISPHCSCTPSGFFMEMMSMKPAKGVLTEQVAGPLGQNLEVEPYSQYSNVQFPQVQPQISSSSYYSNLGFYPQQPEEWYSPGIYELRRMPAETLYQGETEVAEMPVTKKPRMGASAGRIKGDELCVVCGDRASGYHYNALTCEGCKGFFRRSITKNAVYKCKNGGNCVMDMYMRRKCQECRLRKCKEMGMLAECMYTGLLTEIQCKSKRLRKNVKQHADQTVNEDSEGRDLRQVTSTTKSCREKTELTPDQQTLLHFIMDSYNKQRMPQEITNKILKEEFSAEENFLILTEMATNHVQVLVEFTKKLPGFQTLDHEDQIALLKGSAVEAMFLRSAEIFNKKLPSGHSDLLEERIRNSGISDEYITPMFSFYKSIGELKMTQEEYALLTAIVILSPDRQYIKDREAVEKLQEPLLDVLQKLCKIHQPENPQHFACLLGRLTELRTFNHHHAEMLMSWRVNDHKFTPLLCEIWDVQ

| SMILES | outcome |
| --- | --- |
| c1ccccc1 | inactive |
| CCN(CC)C(=O)C1CN2CCc3cc(OC)c(OC)cc3C2CC1OC(C)=O (centres undefined) | inactive |
| CC(CC(=O)O)CC(C)(C)C (centres undefined) | inactive |
| Cc1nc2n(c(=O)c1CCN1CCC(C(=O)c3ccc(F)cc3)CC1)CCS2 | inactive |
| Cc1cccc(NC(=S)N(C)C)c1 | inactive |
| O=C(O)/C=C/c1ccccc1 | inactive |
| CNC(=O)C(c1ccccc1)c1ccccc1 | inactive |
| CCCCC(CC)CNC(=O)CC(C)OC(=O)CCC(=O)O (centres undefined) | inactive |
| CC(=O)OC[C@H]1O[C@@H](OC(C)=O)[C@H](OC(C)=O)[C@@H]1OC(C)=O | inactive |
| N#CCCOCCOCCC#N | inactive |
| CCOC(=O)C(=O)c1csc(NC=O)n1 | inactive |
| C/C=C(\C)C(=O)OCC/C=C\CC | inactive |

test system: not listed separately; experiment: qHTS assay to identify small molecule antagonists of the farnesoid-X-receptor (FXR) signaling pathway - cell viability counter screen (AID 743221); settings: FXR-bla HEK293T viability, CellTiter-Glo luminescence, 16 h; series mostly up to 62.6 µM; note: nearly all actives have a fitted effect of over 50% in size
Procedure, shortened: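 Compound effects on cell number were measured as CellTiter-Glo luminescence in HEK 293T cells expressing FXR-UAS-bla, after 16 h at 37 C with 50 uM CDCA (final).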

| SMILES | outcome |
| --- | --- |
| c1ccccc1 | inactive |
| CCCCCN(CCCOC)C(=O)C(CCC(=O)O)NC(=O)c1ccc(Cl)c(Cl)c1 (centres undefined) | inactive |
| CCN(CC)C(=O)C1CN2CCc3cc(OC)c(OC)cc3C2CC1OC(C)=O (centres undefined) | inactive |
| O=C(CN1CCN(Cc2ccc3c(c2)OCO3)CC1)N1c2ccccc2Sc2ccccc21 | inactive |
| CC(=O)N(CC(O)CO)c1c(I)c(C(=O)NCC(O)CO)c(I)c(C(=O)NCC(O)CO)c1I (centres undefined) | inactive |
| CC(CC(=O)O)CC(C)(C)C (centres undefined) | inactive |
| c1ccc(CNc2ncnc3nc[nH]c23)cc1 | inactive |
| CCC(CO)CO | inactive |
| CC(=O)OC(C)(C)Cc1ccccc1 | inactive |
| C=CCOc1cc(Cl)ccc1C(=O)NCCN(CC)CC | inactive |
| Cc1nc2n(c(=O)c1CCN1CCC(C(=O)c3ccc(F)cc3)CC1)CCS2 | inactive |
| CCOC(=O)CC#N | inactive |
| CC(=O)OCCCc1ccccc1 | inactive |
| CC(C)C(=O)Nc1cccc(C(F)(F)F)c1 | inactive |
| Cc1cccc(NC(=S)N(C)C)c1 | inactive |
| CCC(C)(CCC(C)C)C(=O)[O-].CCC(C)(CCC(C)C)C(=O)[O-].[Zn+2] (centres undefined) | inactive |
| CC(C)COC(=O)/C=C/c1ccccc1 | inactive |
| Nc1ccc(C(=O)OCC(O)CO)cc1 (centres undefined) | inactive |
| O=S(=O)(O)c1cc(O)ccc1O | inactive |

| SMILES | outcome |
| --- | --- |
| O=C(O)c1ccc(OCCN2CCCCC2)cc1 | inactive |
| O=C(O)/C=C/c1ccccc1 | inactive |
| CCCCCCCCCCCCCCCCCCN(C)C | inactive |
| C[Si]1(C)N[Si](C)(C)N[Si](C)(C)N1 | inactive |
| Cc1ccc(C(=O)C(=O)O)cc1C | inactive |
| CNC(=O)C(c1ccccc1)c1ccccc1 | inactive |
| CCCCC(CC)CNC(=O)CC(C)OC(=O)CCC(=O)O (centres undefined) | inactive |
| CC(=O)OC[C@H]1O[C@@H](OC(C)=O)[C@H](OC(C)=O)[C@@H]1OC(C)=O | inactive |
| N#CCCOCCOCCC#N | inactive |
| CC(C)CCC(=O)CCC(C)C | inactive |
| Nc1nc(=O)n([C@@H]2O[C@H](CO)[C@@H](O)[C@@H]2F)cc1I | inactive |
| CCOC(=O)C(=O)c1csc(NC=O)n1 | inactive |
| CC(C)=CC(C)(C)C | inactive |
| O=C1OC(=O)c2cc(Oc3ccc4c(c3)C(=O)OC4=O)ccc21 | inactive |
| CC(=O)N1CCN(c2ccc(O)cc2)CC1 | inactive |
| COc1ccc(OC)c(NC(=O)CC(C)=O)c1 | inactive |
| CO/N=C(/C(=O)N[C@@H]1C(=O)N2C(C(=O)O)=C(Cn3nnc(C)n3)CS[C@H]12)c1csc(N)n1 | inactive |
| COc1cc([N+](=O)[O-])ccc1N | inactive |
| C/C=C(\C)C(=O)OCC/C=C\CC | inactive |

molecular target: Vitamin D3 receptor (Homo sapiens) (UniProt P11473); experiment: qHTS assay to identify small molecule agonists of the vitamin D receptor (VDR) signaling pathway (AID 743222; calls by dose curve); settings: HEK293T VDR-UAS-bla, beta-lactamase FRET ratio, 16 h; series mostly up to 63.5 µM
Procedure, shortened: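 VDR-bla cells, 2,000/well; 4 h preincubation 37C; cpd (DMSO) 16 h; LiveBLAzer B/G substrate 2 h RT; fluorescence intensity read.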

Chain of Vitamin D3 receptor (Homo sapiens) (P11473 whole entry, looked up): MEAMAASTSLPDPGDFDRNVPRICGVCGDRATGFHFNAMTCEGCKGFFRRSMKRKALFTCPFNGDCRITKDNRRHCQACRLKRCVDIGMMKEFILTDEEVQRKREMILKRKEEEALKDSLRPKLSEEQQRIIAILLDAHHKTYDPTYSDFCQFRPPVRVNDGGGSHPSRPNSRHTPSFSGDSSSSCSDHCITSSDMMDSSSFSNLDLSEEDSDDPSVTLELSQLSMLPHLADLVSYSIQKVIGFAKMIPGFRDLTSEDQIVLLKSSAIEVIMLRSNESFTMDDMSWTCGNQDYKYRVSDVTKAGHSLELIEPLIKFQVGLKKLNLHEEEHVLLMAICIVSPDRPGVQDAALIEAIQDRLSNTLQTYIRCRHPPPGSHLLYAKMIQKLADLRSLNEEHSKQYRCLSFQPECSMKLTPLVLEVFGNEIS

| SMILES | outcome |
| --- | --- |
| c1ccccc1 | inactive |
| CCCCCN(CCCOC)C(=O)C(CCC(=O)O)NC(=O)c1ccc(Cl)c(Cl)c1 (centres undefined) | inactive |
| O=C(CN1CCN(Cc2ccc3c(c2)OCO3)CC1)N1c2ccccc2Sc2ccccc21 | inactive |
| CC(=O)N(CC(O)CO)c1c(I)c(C(=O)NCC(O)CO)c(I)c(C(=O)NCC(O)CO)c1I (centres undefined) | inactive |
| CC(CC(=O)O)CC(C)(C)C (centres undefined) | inactive |
| c1ccc(CNc2ncnc3nc[nH]c23)cc1 | inactive |
| C=CCOc1cc(Cl)ccc1C(=O)NCCN(CC)CC | inactive |
| CC(C)C(=O)Nc1cccc(C(F)(F)F)c1 | inactive |
| Cc1cccc(NC(=S)N(C)C)c1 | inactive |
| CCC(C)(CCC(C)C)C(=O)[O-].CCC(C)(CCC(C)C)C(=O)[O-].[Zn+2] (centres undefined) | inactive |
| Nc1ccc(C(=O)OCC(O)CO)cc1 (centres undefined) | inactive |
| O=S(=O)(O)c1cc(O)ccc1O | inactive |
| O=C(O)c1ccc(OCCN2CCCCC2)cc1 | inactive |
| Cc1ccc(C(=O)C(=O)O)cc1C | inactive |
| CNC(=O)C(c1ccccc1)c1ccccc1 | inactive |
| CCCCC(CC)CNC(=O)CC(C)OC(=O)CCC(=O)O (centres undefined) | inactive |
| CC(=O)OC[C@H]1O[C@@H](OC(C)=O)[C@H](OC(C)=O)[C@@H]1OC(C)=O | inactive |
| CC(C)CCC(=O)CCC(C)C | inactive |
| CCOC(=O)C(=O)c1csc(NC=O)n1 | inactive |
| CC(C)=CC(C)(C)C | inactive |
| COc1ccc(OC)c(NC(=O)CC(C)=O)c1 | inactive |
| CO/N=C(/C(=O)N[C@@H]1C(=O)N2C(C(=O)O)=C(Cn3nnc(C)n3)CS[C@H]12)c1csc(N)n1 | inactive |
| COc1cc([N+](=O)[O-])ccc1N | inactive |
| C/C=C(\C)C(=O)OCC/C=C\CC | inactive |
